In PubChem BioAssay (Tox21):
Records with an inconclusive call do not appear. Unmarked numbers belong to inactive results. The source made the active and inactive calls. Calls come from the whole dose curve; as a rule, active = well fitted cell-killing curve with a large enough effect in the repeat runs; inconclusive = weak or mixed curves, or effect the other way; inactive = flat fitted curve, though single readings scatter.

Test: Caspase-3/7 induction in HepG2 cells by small molecules, qHTS cell viability counter screen (AID 1346981); note: nearly all actives have a fitted effect of over 30% in size
Settings: CellTiter-Fluor fluorescence, 17 h; series mostly up to 92.4 µM; activity change, negative = cytotoxicity: at the top concentration
From the text: U.S. Tox21 Program National Center for Advancing Translational Sciences [NCATS] NIH Chemical Genomics Center [NCGC] U.S. Environmental Protection Agency [EPA] National Institutes of Environmental Health Sciences [NIEHS] National Toxicology Program [NTP] U.S. Food and Drug Administration [FDA] Tox21 Assay Overview: Apoptosis is a process of programmed cell death and plays a central role in the development of multicellular organisms. It is a highly regulated process and induces cell death by activating caspases, which are the members of cysteine aspartic acid-specific protease (caspase) family. Caspases involved in apoptosis are classified by their mechanism of action as initiator caspases (caspase-2, -8, -9 and -10) and executioner caspases (caspase-3, -6, and -7). Inhibition of apoptosis results in number of cancers, autoimmune diseases, inflammatory diseases and viral infection. To identify small molecule compounds that induce apoptosis, a homogeneous, luminescent Caspase-Glo 3/7 assay was used. Wild type HepG2 cells were used to screen Tox21 libraries for identifying caspase-3/7 activity inducers. Also cytotoxicity of the compounds was tested in parallel by measuring the cell viability using CellTiter-Fluor assay system in the same wells.
Tox21 Assay Protocol Summary: HepG2 cells were dispensed at 2,000 per well in 5uL of culture medium into white solid bottom 1536-well plates (Corning Life Sciences, Corning, NY) using a Multidrop Combi (Thermo Scientific, Waltham, MA) dispenser. The assay plates were incubated at 37 C and 5% CO2 for 5hr, and then 23nL of compounds dissolved in DMSO and positive control were transferred using a Pintool station ([…], San Diego, CA). The assay plates were incubated at 37C and 5% CO2 for 17hr. For cytotoxicity read, after 16hr incubation at 37C, 1uL CellTiter-Fluor reagent (Promega Corporation, Madison, WI) was added to each well of the assay plates using Flying Reagent Dispenser (FRD, Aurora Discovery, San Diego, CA). After 1hr incubation at 37C and 5% CO2, the fluorescence signal was quantified using a ViewLux plate reader (PerkinElmer, Shelton, CT).
% is set by controls: 0 for no effect and ±100 for the full control effect; potency is the fitted concentration of half-maximal effect.

Compound | Potency | activity change, negative = cytotoxicity
O=C(N[C@@H](c1ccccc1)[C@@H]1CCCCN1)c1cccc(C(F)(F)F)c1Cl | 61.1 µM (active) | 
NCC1CCCC(CN)C1 (stereo not given) |  | -0.263%
CSc1ccc(Oc2ccc(S(N)(=O)=O)cc2CN(C)C)cc1C |  | -3.86%
COC(=O)c1cc(S(N)(=O)=O)ccc1OC |  | 4.34% [at 42.5 µM]
[O]=[Bi] |  | -1.33% [at 8.39 µM]
Cc1oc(C)c(C(=O)Nc2ccccc2)c1C |  | 2.86%
CO[C@H]1C=CO[C@@]2(C)Oc3c(C)c(O)c4c(O)c(c5c(c4c3C2=O)=NC2(CCN(CC(C)C)CC2)N=5)NC(=O)/C(C)=C\C=C/[C@H](C)[C@H](O)[C@@H](C)[C@@H](O)[C@@H](C)[C@H](OC(C)=O)[C@@H]1C | 30 µM (active) | 
Cn1c(=O)c2c(ncn2CC(=O)O)n(C)c1=O |  | 1.6% [at 42.5 µM]
CNC(=O)N(c1ccccc1)c1ccccc1 |  | -5.33%
CCCC1C(CC)=CC(CC)=CN1c1ccccc1 (stereo not given) |  | -8.73%
CCCCOC(=O)CCS |  | 2.74%
CCCCC(CC)C(=O)OCCOCCOCCOCCOC(=O)C(CC)CCCC (stereo not given) |  | 6.57%
CCCCCCCCCCCCCCCCBr |  | 4.64% [at 19 µM]
C/C=C/C=C/CCCCCCCO |  | -9.66%
Cc1cc(O)c(C(C)C)cc1Cl | inactive | 
CCN(CC)CCNC(=O)c1ccc(NC(C)=O)cc1 |  | -0.239% [at 42.5 µM]
CC1=CC(=O)CC(C)(C)C1(O)/C=C/C(C)=C\C(=O)O (stereo not given) |  | 0.733%
Nc1ccc(S(=O)(=O)O)c(N)c1 |  | -0.188%
CO/N=C1\CN(c2nc3c(cc2F)c(=O)c(C(=O)O)cn3C2CC2)CC1CN (stereo not given) |  | -11% [at 42.5 µM]
CCCCCCCC/C=C\CCCCCCCC(=O)OC |  | -0.516%

Compound | Potency | activity change, negative = cytotoxicity
CC(CCO)CCc1ccccc1 (stereo not given) |  | 12.2%
COC(=O)Nc1nc2ccc(C(=O)c3cccs3)cc2[nH]1 |  | -5.11% [at 42.5 µM]
CC(=O)N(c1onc(C)c1C)S(=O)(=O)c1ccc(N)cc1 |  | 0.641% [at 42.5 µM]
CC(N)CN (stereo not given) |  | -1.13%
CC(=N\O)/C(C)=N/O |  | -10.7%
CCCCCCCCCCOS(=O)(=O)O |  | 1.8%
O=C(O)c1ccc(CO)o1 |  | 0.0978%
CC1(C)C2=CCCC(C)(C)[C@]23CC[C@H]1C3 |  | 1.29%
COC(=O)c1cc(Cl)ccc1NS(=O)(=O)C(F)(F)F |  | 1.89% [at 42.5 µM]
COc1ccc([C@@H]2Sc3ccccc3NC(=O)[C@@H]2O)cc1 |  | 9.26% [at 42.5 µM]
O=C(OCCOCCO)c1ccccc1Nc1cccc(C(F)(F)F)c1 |  | -2.46% [at 42.5 µM]
CC(C)(CCl)c1ccccc1 |  | -3.07%
O=C(CCCN1CCC(O)(c2ccc(Br)cc2)CC1)c1ccc(F)cc1 |  | -10.6% [at 42.5 µM]
CN1CCN(c2c(F)cc3c(=O)c(C(=O)O)cn4c3c2OCN4C)CC1 |  | 8.88% [at 19 µM]
c1cc[c]([Bi]([c]2ccccc2)[c]2ccccc2)cc1 |  | 0.552%
O=C(O)c1ccccc1NCCc1ccccc1 |  | 5.93% [at 42.5 µM]
CN1CCN(CCCN2c3ccccc3Sc3ccc(S(=O)(=O)N(C)C)cc32)CC1 | 29.8 µM (active) | 
NC(=O)N(O)[C@@H]1C=C[C@H](Oc2cccc(Oc3ccc(F)cc3)c2)C1 |  | -11.1%
CCCCCCCCCOC(C)=O |  | 0.403%
CN(C(=O)C(Cl)Cl)c1ccc(OC(=O)c2ccco2)cc1 |  | 6.2% [at 42.5 µM]
